Source: PubChem BioAssay (National Center for Advancing Translational Sciences (NCATS))
In the library only some 5.7% were active in any assay of this set; here they are far more common.
RORg inh: ROR gamma (mouse) transcription inhibition; actives 5.4% (n = 310,000); Potency, µM (highest dose often 53.6 µM), without a hit: at the highest dose activity change, negative = inhibition, most hits filed as inhibitors; Drosophila S2 Gal4-RORgamma UAS-luciferase reporter, 20 h; note: nearly all actives have a fitted effect of over 60% in size
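Schneider cells (Drosophila), stable Gal4 DBD–ROR gamma + UAS-luc; 1 hr cmpd preincubation; Cu2+ induction 700 uM final; 20 hr ambient; luminescence.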
NPSR antagonist: blocks cAMP signaling of the human neuropeptide S receptor | Q6W5P4 | CHO-NPSR cells, cAMP TR-FRET, antagonist mode | Potency, µM (titrated, usually from 38.3 µM), for inactives: top-dose activity change, negative = inhibition, actives largely listed as inhibitors | actives 1% (n = 220,000) | AID 1461; note: nearly all actives have a fitted effect of over 50% in size
B2AR arrestin: recruits beta-arrestin to the human beta2-adrenergic receptor; beta-arrestin recruitment to beta2AR, cell-based reporter; Potency, µM (series often up to 46.1 µM), without a hit: at the top dose activation, actives largely listed as activators; actives 0.02% (n = 330,000);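 note: 0% = DMSO controls and full agonism = EC100 isoproterenol or metaproterenol; nearly all actives have a fitted effect of over 65% in size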
Target sequence (P07550 whole entry, looked up): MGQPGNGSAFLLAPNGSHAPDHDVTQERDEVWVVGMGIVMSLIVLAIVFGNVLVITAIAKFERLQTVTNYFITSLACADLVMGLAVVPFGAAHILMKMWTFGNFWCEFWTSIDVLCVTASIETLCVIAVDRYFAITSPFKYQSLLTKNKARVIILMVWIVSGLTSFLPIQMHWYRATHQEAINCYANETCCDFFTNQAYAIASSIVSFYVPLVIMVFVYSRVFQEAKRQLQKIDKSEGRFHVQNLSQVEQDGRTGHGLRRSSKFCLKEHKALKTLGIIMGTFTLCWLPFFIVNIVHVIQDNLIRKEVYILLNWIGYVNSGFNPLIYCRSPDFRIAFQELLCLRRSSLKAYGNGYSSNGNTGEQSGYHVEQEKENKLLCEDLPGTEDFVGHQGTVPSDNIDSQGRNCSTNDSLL
Gal4-VP16 FLuc: counter-screen for ROR gamma inhibitors: Gal4-VP16 reporter | Drosophila S2 Gal4-VP16 UAS-luciferase, luminescence, 20 h | Potency, µM (titrated, usually from 53.6 µM), for inactives: top-dose activity, negative = inhibition, most hits filed as inhibitors | actives 3.5% (n = 310,000) | AID 2546;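 note: Gal4-VP16 expression switched on by copper sulfate through the metallothionein promoter; nearly all actives have a fitted effect of over 50% in size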
Starred values were filed as active, the others as inactive; ? = inconclusive; . = not tested or not shown; [ ] = remark or other dose. Calls come from the whole dose curve; as a rule, active = well fitted curve in the direction sought with a large enough effect; inconclusive = small, poorly fitted or top-dose-only effect, or another doubt; inactive = no such curve, though single readings can be large; an effect the other way counts as inactive or inconclusive. Unless noted, % is set by controls: 0 for no effect and ±100 for the full control effect; potency is the fitted concentration of half-maximal effect.

SMILES	RORg inh	NPSR antagonist	B2AR arrestin	Gal4-VP16 FLuc
Cc1cc(Br)ccc1N=C1NC(=O)CS1	2%	.	0%	1%
CCc1cc(-c2n[nH]c(C)c2Oc2ccc(C(C)C)cc2)c(O)cc1O	7.1µM*	?	0%	?
O=C(N/N=C\c1cn[nH]c1-c1ccccc1)c1ccc([N+](=O)[O-])cc1	11µM*	-10%	0%	-4%
CO[C@@H]1COC(=O)[C@@H](CCSC)NC(=O)C/C=C\[C@@H](C)COC(=O)[C@H](C)NC(=O)C/C=C\[C@H]1C	-9%[10 µM]	.	.	-15%[10 µM]
Cc1ccccc1NC(=O)CSc1nc2ccccc2c(=O)n1C	?	.	0%	11µM*
O=C(NC(=S)Nc1ccc(Oc2ccc(Cl)cc2)cc1)c1ccccc1	3.5µM*	?	0%	7.9µM*
Nc1nnnn1CC(=O)N/N=C/c1cc([N+](=O)[O-])ccc1O	27%	16%	0%	-1%
COc1ccc(C2=NOC(Cn3nc(-c4ccccc4C)cc3C(=O)O)C2)cc1 (stereo not drawn)	.	.	0%	.
Cc1ccc2c(c1)cc(CN(Cc1cccnc1)C(=O)NCc1ccccc1)c1nnnn12	25%	-13%[46.1 µM]	0%	-14%
C=CCNC(=S)N/N=C/c1cn(C)c2ccccc12	27%	-13%	?	-9%
CCOC(=O)c1sc(=NC(=O)c2cccc(OC)c2)n(C)c1C	21%	10µM*	0%	13%
Cc1cc2c([nH]c3ccccc32)c2c1OC(C)(C)C=C2	-19%	-26%	0%	3%
COc1ccc(C2/C=C\CN(C(=O)c3ccccc3)C(C)C(=O)N2Cc2ccc(F)cc2)cc1 (stereo not drawn)	-20%	.	.	-16%
CC(=O)Nc1nc(-c2ccccc2)c(-c2ccccc2)o1	13µM*	11%	-1%	?
Cc1ccc(-c2nnc(SCC(=O)N/N=C/c3ccc(C)s3)n2-c2ccc(C)cc2)cc1	18µM*	-51%	0%	?
C[N+](C)(C)C[C@H](O)CC(=O)[O-]	.	.	0%	.
O=C1NN=COc2ccccc21	13µM*	22%	-2%	-5%
O=C(Nc1ccc2c(c1)OCCO2)C(=O)c1c[nH]c2ccccc12	2.5µM*	.	0%	3.2µM*
COc1ncc2ncc(=O)n(C3CC3)c2n1	-12%	.	.	8%
CN1CCN(C(=S)NC(=O)/C=C/c2ccccc2Cl)CC1	2.5µM*	-27%	0%	?
O=C(CSc1n[nH]c(-c2ccccn2)n1)Nc1ccc(Cl)cc1	2.5µM*	.	0%	0.1µM*
COc1ccc(S(=O)(=O)N2CCCC2)c(Cl)c1Cl	-2%	-6%	0%	8%
CC[C@@H](C)[C@H](NC(=O)C1CCN(C(=O)[C@@H](NS(=O)(=O)c2ccc(C)cc2)C(C)C)CC1)C(=O)O	15%	-1%[46.1 µM]	0%	-2%
COc1ccccc1-n1c(SCC(=O)N2CCCC2)nnc1-c1ccccc1	-4%	14%	-1%	-1%
Cc1ccc(NC(=O)C2CC(=O)OC23CCOC(C)(C)C3)cc1 (stereo not drawn)	-23%	-9%[46.1 µM]	0%	19%
SMILES	RORg inh	NPSR antagonist	B2AR arrestin	Gal4-VP16 FLuc
O=C(Cn1cnc([N+](=O)[O-])n1)c1ccc(O)c(O)c1	-25%	.	0%	1%
Brc1ccc(-n2cnc(-c3ccccc3)c2)cc1	-21%	.	0%	4%
CC[C@H](C)[C@H](NC(=O)[C@H](CC(C)C)NC(=O)[C@@H](N)CO)C(=O)NCC(=O)N[C@@H](CCCN=C(N)N)C(=O)N[C@@H](CC(C)C)C(=O)O	0%	.	.	-15%
COC(=O)c1nn(C23CC4CC(CC(C4)C2)C3)c2c1C(=O)N(c1ccc(Br)cc1)C2=O	-13%	1%[46.1 µM]	0%	5.6µM*
O=C(c1cc[n+]([O-])cc1)N1CCCC(N2CCN(c3cccc(C(F)(F)F)c3)CC2)C1 (stereo not drawn)	1.3µM*	.	-1%	-65%
COc1ccc(OC)c(-c2nc(CN3CCCCC3c3cccnc3)c(C)o2)c1 (stereo not drawn)	-19%	-6%	0%	9%
COC(=O)[C@H]1C[C@@H]1[C@H](NC(C)=O)c1ccccc1	10%	.	.	0%
O=C(NC1CCCCC1)C1CCCN1S(=O)(=O)c1ccc(Cl)cc1 (stereo not drawn)	5%	.	0%	-5%
CC(=O)NC12CC3CC(C1)CC(C(=O)N1CCN(S(=O)(=O)c4ccc(C(C)C)cc4)CC1)(C3)C2	.	.	0%	.
O=C(NNC(=O)c1ccccc1O)c1ccc(Cl)cc1	8.9µM*	-13%[46.1 µM]	0%	?
COc1cc(C(=O)NC(=S)NC(C)C)cc(OC)c1OC	7.9µM*	-1%	0%	?
O=C(N/N=C/c1cc(Br)ccc1O)C(=O)Nc1ccccc1OC(F)(F)C(F)F	0.79µM*	?	0%	2.8µM*
CN1CC(c2ccccc2)C2(SC(=S)N(Cc3ccco3)C2=O)C12C(=O)Nc1ccccc12 (stereo not drawn)	?	10µM*	0%	?
C/C(CC(=O)Nc1ccc2c(c1)OCO2)=N\NC(=O)C(c1ccccc1)c1ccccc1	16µM*	-6%	8%	?
N#CCCn1c(=O)c(-c2ccc(F)cc2)nc2cnc(Oc3ccccc3)nc21	-11%	.	.	-1%
